# Compound activity as filed in PubChem BioAssay.
# This is a sample that favours compounds with a hit; in the whole collection about 6.8% have one here.
# KB-V1 MDR tox: KB-V1 MDR subline cytotoxicity | KB-V1 MDR cells viability, CellTiter-Glo, 72 h | Potency, µM (highest dose often 46.1 µM), hits mostly cytotoxic | actives 3.4% (n = 400,000); also: % is scaled to controls: 0 for no effect and ±100 for the full control effect; nearly all actives have a fitted effect of over 60% in size
#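 Following 72 h at 37 degrees C with compound, KB-V1 cell viability was read by CellTiter-Glo luminescence, medium being phenol-red-free DMEM plus 10% FBS; concentration-response parameters came from normalized, curve-fitted qHTS data.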
# KB-3-1 cytotox: KB-3-1 parental cell cytotoxicity; AID 1347075; KB-3-1 viability, CellTiter-Glo ATP luminescence, 72 h; Potency, µM (titrated, usually from 46.1 µM), actives largely listed as cytotoxic; actives 1.4% (n = 400,000); also: % is scaled to controls: 0 for no effect and ±100 for the full control effect; nearly all actives have a fitted effect of over 60% in size
#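 Parental KB-3-1 viability, qHTS format: 72 h compound exposure, 37 °C; CellTiter-Glo; media-only wells and DMSO plates as controls; concentration-effect fits on corrected data.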
# MCF10A rereplic: induces DNA re-replication in MCF 10a normal breast cells; MCF 10A DNA re-replication, Hoechst nuclear intensity, 48 h; Potency, µM (doses to about 46.1 µM), for the others: at the top dose activity, positive = re-replication, usual class: activators; actives 2.9% (n = 350,000); also: % of control where 0% means no effect; nearly all actives have a fitted effect of over 50% in size
# PTAP TSG101 blk: blocks PTAP/TSG101 interaction to inhibit HIV-1 budding; 340,000 tested, under 10 active; Fluorescence polarization, FITC-PTAP peptide / Tsg101 binding; Potency, µM (doses to about 115 µM), for inactives: at the top dose activity change, negative = inhibition, most hits filed as inhibitors; Q99816; AID 493005; active = well fitted inhibition curve with a large enough effect in the main read-out, with a control signal flat, not every such curve was filed as active; inconclusive = small, poorly fitted or top-dose-only effect, or effect the other way, or a change in a side signal; inactive = no such curve, though single readings can be large or run the other way; also: % of control where 0% means no effect
# Target sequence (Q99816 whole entry, looked up): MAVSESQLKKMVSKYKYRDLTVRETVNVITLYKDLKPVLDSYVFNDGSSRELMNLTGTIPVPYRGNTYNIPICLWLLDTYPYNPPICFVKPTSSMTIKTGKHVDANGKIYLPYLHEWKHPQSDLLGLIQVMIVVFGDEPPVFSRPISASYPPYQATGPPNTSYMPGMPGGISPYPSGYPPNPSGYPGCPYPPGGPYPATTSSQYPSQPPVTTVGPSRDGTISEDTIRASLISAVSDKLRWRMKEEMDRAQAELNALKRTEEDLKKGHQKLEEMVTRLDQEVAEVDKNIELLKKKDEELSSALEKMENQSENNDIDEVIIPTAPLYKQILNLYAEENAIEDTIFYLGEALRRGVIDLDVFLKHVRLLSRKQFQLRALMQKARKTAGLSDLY
#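 FP read-out: FITC-PTAP peptide, 50 nM final, binding Tsg101 binding domain, 10 uM final; 20 min, r.t.; 10 mM HEPES pH 7.5, 0.15 M NaCl, 0.01% Tween 20, 3 mM EDTA, 0.1 mM TCEP.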
# PINK1 modulator: changes PINK1 expression. Potency, µM (doses to about 76.6 µM), for inactives: top-dose activation (PINK1 increase), hits mostly activators. PINK1 immunofluorescence, high-content cytometry, 24 h. actives 0.2% (n = 410,000); active = well fitted activation curve with a large enough effect; inconclusive = small, poorly fitted or top-dose-only effect; cell line not stated here; also: % of control where 0% means no effect; nearly all actives have a fitted effect of over 65% in size
#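 Stable cell line treated 24 h with compounds at 5 concentrations (CCCP controls), then fixed and immunostained for PINK1 plus nuclear and cell stains; PINK1 immunofluorescence quantified by laser-scanning microplate cytometry.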
# SW480 rereplic: inducers of DNA re-replication in SW480 colon cancer cells; AID 624297; Potency, µM (top dose mostly 46.1 µM), without a hit: at the top dose re-replication activation, most hits filed as activators; SW480 DNA re-replication, Hoechst DNA content imaging, 48 h; actives 1.8% (n = 340,000); also: % of control where 0% means no effect; nearly all actives have a fitted effect of over 55% in size
#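 Per well, 250 cells were exposed to pinned compound for 48 hr. Nuclear DNA was visualised with Hoechst (40 min, 37 C) and total object intensity recorded by fluorescence scanning.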
# * marks the source's active call; other numbers are inactive results; i = inactive; ? = inconclusive; nt = not tested or not shown; ! = not active in a repeat; [ ] = another dose, or the depositor's remark. Unless noted, calls follow the shape of the dose curve; as a rule, active = well fitted curve in the direction sought with a large enough effect; inconclusive = small, poorly fitted or top-dose-only effect, or another doubt; inactive = no such curve, though single readings can be large; an effect the other way counts as inactive or inconclusive. Potency is read from the fitted curve at half-maximal effect.
SMILES,KB-V1 MDR tox,KB-3-1 cytotox,MCF10A rereplic,PTAP TSG101 blk,PINK1 modulator,SW480 rereplic
CCOCCCNC(=O)/C(C#N)=C/c1ccc([N+](=O)[O-])o1,i,i,5.2µM*,-2%,0%,?
CCN1CCC(CN2CCNC2=S)CC1,i,i,-14%,-4%,-1%,16µM*
CCCCC(=O)Nc1nn(CC)c2nc3c(C)cccc3cc12,i,i,?,-3%,3%,?
COc1ccc(NC(=O)CC2C(=O)N(C)C(=S)N2Cc2ccco2)cc1 (stereo not given),i,i,-4%,-4%,3%,-1%
CN(Cc1ccccc1)C(=O)CCSc1nc(-c2ccc3c(c2)OCO3)cc(C(F)(F)F)n1,2.6µM*,i,0%,0%,1%,7%
Cc1sc2nc3ccc(N4CCCC4)nn3c(=O)c2c1C,16µM*,?,10%,-8%,4%,-4%
COc1cc(CNCCSc2nnnn2C)ccc1OCc1ccccc1C,i,i,nt,nt,1%,nt
Cc1ccc(CNC(=O)CCCn2c(=O)c3ccccc3n(Cc3ccccc3Cl)c2=O)cc1,i,i,nt,nt,-1%,nt
CN(C)S(=O)(=O)c1ccc(C(=O)Nc2ccccc2[N+](=O)[O-])cc1,?,i,-5%,1%,-1%,12%
COc1cccc(CNC(=O)CSc2nc3ccccc3nc2Cc2ccccc2)c1,i,i,nt,nt,2%,nt
CC(CNC(=O)C1CCN(C(=O)c2cc3sccc3n2C)CC1)c1ccccc1 (stereo not given),i,i,nt,nt,0%,nt
O=C(Nc1ccc(O)c2c(=O)cc(-c3ccccc3Cl)oc12)c1ccccc1Cl,i,i,4%,0%,4%,33%
CCCCCn1c(=O)[nH]c2cc(C(=O)N3CCN(c4cccc(C)c4)C(C)C3)ccc2c1=O (stereo not given),i,?,nt,nt,2%,nt
O=C(Nc1cc(C(F)(F)F)ccc1N1CCCCC1)c1cccc([N+](=O)[O-])c1,16µM*,i,?,0%,4%,-5%
N#C/C(=C(/O)c1cc2ccccc2o1)c1nc2ccccc2s1,?,21µM*,8.2µM*,-7%,?,?
CCOC(=O)C1(C)NC(c2cccs2)C2C(=O)N(c3ccc(OC)cc3)C(=O)C21 (stereo not given),i,i,18µM*,-3%,-1%,?
COc1ccccc1NC(=O)c1ccc2oc(=O)c(S(=O)(=O)c3ccccc3)cc2c1,i,i,nt,nt,0%,nt
N#Cc1c(NC(=O)C2CC(c3ccccc3O)=NO2)sc2c1CCC2 (stereo not given),21µM*,i,?,-9%,0%,-39%
CCOc1ccc(C(=O)Nc2ccccc2N2CCOCC2)cc1,i,i,12%,-3%,-2%,-1%
C/C(=N\NC(=O)c1ccc(Cl)cc1)c1ccccn1,?,?,3.7µM*,-2%,-1%,?
C=CC[C@H](CC(=O)N(CCO)Cc1ccccc1)C(=O)N[C@@H](COC(=O)[C@H](CC=C)CC(=O)OC(C)(C)C)Cc1c[nH]c2ccccc12,?,?,23µM*,-2%,0%,25%
C/C(CC1CC(C)OC1=O)=N\NC(N)=S (stereo not given),i,i,-5%,-5%,1%,?
COc1ccc(-c2cc(NC=O)c3ncc(-c4ccc(OC)c(OC)c4)n3c2)cc1,3.7µM*,1.6µM*,nt,nt,0%,nt
CCOC(=O)Cn1c(=O)n(C2CCCCC2)c2nc(-c3ccc(Cl)cc3)nc(C(N)=O)c21,i,?,nt,nt,1%,nt
COc1cc(-c2cc(C)c3c(OC)ccc(OC)c3n2)cc2c1OCCN(C(=O)Cn1nc(C)cc1C)C2,nt,nt,nt,nt,0%,nt
SMILES,KB-V1 MDR tox,KB-3-1 cytotox,MCF10A rereplic,PTAP TSG101 blk,PINK1 modulator,SW480 rereplic
COC(=O)C1CCN(C(=O)c2ccc(SC)cc2OC)CC1,i,i,-3%,-4%,-1%,-5%
CC1CN(Cc2cccn2-c2cccnc2)Cc2cc(Cl)ccc2O1 (stereo not given),nt,nt,nt,nt,2%,nt
O=C(CSc1nc2ccccc2nc1N1CCOCC1)N1CCN(c2ccccc2)CC1,i,?,-2%,-3%,-1%,-5%
CC(C)(C)c1ccc(NC(=S)NCc2cccnc2)cc1,i,i,?,0%,3%,-20%
O=C(C1=C(c2ccccc2)C(=O)c2ccccc2C1=O)c1ccccc1,?,?,5.2µM*,-3%,-1%,7.3µM*
Cc1cc(NC(=O)c2ccc(S(=O)(=O)N(C)CC3CCCO3)cc2)no1 (stereo not given),i,i,18%,-1%,0%,2%
Nc1nc2n[nH]nc2c(=O)[nH]1,?,1.5µM*!,?,-4%,1%,?
C/C(CCC12CC3CC(CC(C3)C1)C2)=N\NC(N)=S,i,i,?,-8%,-1%[38.3 µM],3.3µM*
CCOc1ccc(S(=O)(=O)N2CCCCC2)cc1NC(=O)Cc1cccs1,23µM*,i,1%,-2%,5%,-2%
CCn1cc(CN2CCOc3ccc(C(O)C4CCCCC4)cc3C2)c(C)n1 (stereo not given),nt,nt,nt,nt,0%,nt
CCCCc1c(-c2cccc(Cl)c2)ncn1CCc1ccccc1OC,10µM*,?,nt,nt,-1%,nt
Cc1[nH]c2ccccc2c1C(c1ccccn1)N1CCC(C)CC1 (stereo not given),?,18µM*,19%,-4%,4%,15%
Cn1c(=O)c(C(=O)NNC(=O)c2cccc(Cl)c2)c(O)c2ccccc21,?,i,7.3µM*,0%,?,9.2µM*
Cc1cccc(NC(=S)N(CCN(C)C)Cc2cc3cccc(C)c3[nH]c2=O)c1,16µM*,i,3%,-2%,1%,?
CCN(CC)CCN(C)C(c1cc2ccccc2o1)c1nnnn1C(C)(C)C (stereo not given),?,i,nt,nt,-1%,nt
CCc1nc(SCC(=O)N2CCN(c3ccccc3)CC2)c2oc3ccccc3c2n1,13µM*,i,9.2µM*,-11%,1%[38.3 µM],-2%
C=C1C(=O)O[C@@H]2C[C@@H](C)[C@@H]3C=CC(=O)[C@@]3(C)[C@@H](OC(C)=O)[C@H]12,15µM*,?,1.2µM*,-6%,-1%,?
CCN(CC)S(=O)(=O)c1ccc(-c2nnc(SCC(=O)c3ccc(OC)cc3)o2)cc1,i,i,-14%,0%,7%[38.3 µM],5%
CCC(C)c1ccc(NC(=O)c2cccnc2)cc1 (stereo not given),21µM*,i,24%,-5%,-4%[38.3 µM],?
O=C1c2ccccc2C(=O)N1c1nc(-c2ccc(Cl)cc2)cs1,i,i,nt,nt,0%,nt
CC1CCN(c2nn3c(=O)c(C(=O)NCCc4ccccc4)cnc3s2)CC1,i,i,nt,nt,1%,nt
